Marburg entry inh: inhibitors of Marburg virus binding or cell entry; Marburg virus pseudotyped entry inhibition, cell reporter; hit rate 1.8% among 300,000; Potency, µM (highest dose often 37.8 µM), actives largely listed as inhibitors; AID 540276; calls by dose curve; tested in HEK293 cells
FMDV inh: antivirals against foot and mouth disease virus | FMDV antiviral cell-based qHTS | Potency, µM (top dose mostly 57.9 µM), hits mostly inhibitors | hit rate 1.2% among 410,000; calls by dose curve; tested in HEK293T cells; note: read-out not given here; nearly all actives have a fitted effect of over 45% in size
LASV entry inh: Lassa virus entry inhibition; AID 540256; Lassa virus pseudotype entry inhibition, cell reporter; hit rate 1.2% among 300,000; Potency, µM (highest dose often 37.9 µM), most hits filed as inhibitors; calls by dose curve; tested in HEK293 cells; note: nearly all actives have a fitted effect of over 50% in size
FBPA Giardia inh: blocks Giardia fructose-bisphosphate aldolase activity; A8B2U2; purified Giardia FBPA; Potency, µM (highest dose often 59.6 µM), actives largely listed as inhibitors; hit rate 0.71% among 290,000; note: nearly all actives have a fitted effect of over 55% in size
Target sequence (A8B2U2 whole entry, looked up): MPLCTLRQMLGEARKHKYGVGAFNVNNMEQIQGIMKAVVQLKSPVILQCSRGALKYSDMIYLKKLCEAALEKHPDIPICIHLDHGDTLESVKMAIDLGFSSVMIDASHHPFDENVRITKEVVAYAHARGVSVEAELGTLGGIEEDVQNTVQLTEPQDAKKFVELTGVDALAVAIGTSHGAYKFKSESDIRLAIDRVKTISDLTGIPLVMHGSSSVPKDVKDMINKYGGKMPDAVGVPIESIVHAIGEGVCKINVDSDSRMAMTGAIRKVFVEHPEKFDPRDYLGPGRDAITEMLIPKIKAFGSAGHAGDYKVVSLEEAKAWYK
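40 nM FBPA preincubated 10 min at RT with compound (up to 57.5 uM final), then substrate plus GAPDH/TPI/NAD/arsenate coupling and diaphorase/resazurin added. Fluorescence read after 20 min at RT, 525/598 nm.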
HCMV antiviral: blocks human cytomegalovirus replication; activity change, negative = inhibition, % at 57.5 µM; HFF cells, HCMV-luciferase reporter, 72 h; hits give low values; hit rate 4.5% among 410,000; in the data active = activity change below about -60%; inconclusive = no clear call, values can overlap the other calls; inactive = above about -39%
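Luciferase read-out from HCMV-luciferase-infected HFFs (MOI 1 PFU/cell) 72 h post infection at 37C; compounds added after 16 h cell attachment; activity normalized between buffer-only basal and Salinomycin (10uM) inhibitor controls.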
HCV inhibitor: blocks hepatitis C virus | AID 651820 | Potency, µM (highest dose often 41.8 µM), hits mostly inhibitors | hit rate 3.4% among 340,000 | Huh7.5.1 HCVcc-Cre infection, luciferase reporter, 44 h
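Antiviral activity was scored by luciferase reporter output from cells infected with HCVcc-Cre (~0.5 moi) in presence of compound, 44 h infection period, cells seeded 1,000/well 4 h prior.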
Large screens that a line does not name were inactive. Most compounds without a hit are left out; they make up all but 8.3% or so of the library. Unless noted, calls come from the whole dose curve; as a rule, active = well fitted curve in the direction sought with a large enough effect; inconclusive = small, poorly fitted or top-dose-only effect, or another doubt; inactive = no such curve, though single readings can be large; an effect the other way counts as inactive or inconclusive.

COc1ccc(-c2csc(NC(=O)c3ccc(S(=O)(=O)N4CCc5ccccc5C4)cc3)n2)c(OC)c1	Marburg entry inh inconclusive, FMDV inh inconclusive, HCMV antiviral inconclusive, HCV inhibitor inconclusive
CCC(O)C1CCN(Cc2cn(Cc3ccccc3)nc2-c2cc3ccccc3o2)CC1 (stereo unspecified)	HCMV antiviral -61, HCV inhibitor inconclusive (no result: Marburg entry inh, LASV entry inh)
COc1ccccc1C(=O)Nc1cccc(OCc2cc(=O)n3c4c(sc3n2)CCCC4)c1	none (no result: FBPA Giardia inh, HCV inhibitor)
CCN(C(=O)C(C)N1C(=O)/C(=C/c2ccco2)SC1=S)C1CCS(=O)(=O)C1 (stereo unspecified)	FBPA Giardia inh inconclusive, HCMV antiviral inconclusive, HCV inhibitor 14.1µM (no result: Marburg entry inh, LASV entry inh)
CCOC(=O)N1CCN(S(=O)(=O)c2ccc(C(=O)N(CCN(CC)CC)c3nc4c(C)cccc4s3)cc2)CC1	Marburg entry inh inconclusive, FBPA Giardia inh inconclusive
O=C(O)c1cnn(-c2ccccc2)c1-c1ccccc1	none
CCc1cc(C(=O)NCC2Cc3cc(-c4ccccc4C(C)=O)ccc3O2)no1 (stereo unspecified)	none (no result: Marburg entry inh, LASV entry inh, FBPA Giardia inh, HCMV antiviral, HCV inhibitor)
COc1ccc(/C=C/C(=O)Nc2ccccc2C(=O)O)cc1	Marburg entry inh 1.6µM, LASV entry inh inconclusive
COc1ccc(-c2csc3ncnc(Nc4cc(OC)cc(OC)c4)c23)cc1	LASV entry inh inconclusive (no result: Marburg entry inh, FBPA Giardia inh, HCV inhibitor)
O=C(CSCc1ccc(F)cc1)N1CCc2c([nH]c3ccccc23)C1c1ccc(F)cc1 (stereo unspecified)	LASV entry inh inconclusive (no result: Marburg entry inh, FBPA Giardia inh, HCV inhibitor)
COCC1CCN(C(=O)c2cc(COc3cccc4cnccc34)on2)CC1	FMDV inh inconclusive, HCMV antiviral active, HCV inhibitor 7.08µM (no result: FBPA Giardia inh)
O[C@H]1CN(CC2CCCCC2)[C@@H](c2ccc(Cl)cc2)C[C@H]1n1cc(C2CC2)nn1	LASV entry inh 10µM (no result: Marburg entry inh, FMDV inh, FBPA Giardia inh, HCMV antiviral, HCV inhibitor)
C[C@H]1NC(=O)NC1=O	none (no result: Marburg entry inh, FMDV inh, LASV entry inh, HCMV antiviral, HCV inhibitor)
O=C(c1ccccc1)c1coc2c1C(=O)c1ccccc1C2=O	Marburg entry inh inconclusive, FMDV inh inconclusive (no result: LASV entry inh)
Clc1ccc(-c2ccnc(-n3cccc3)n2)s1	Marburg entry inh inconclusive, HCMV antiviral inconclusive
CN(C)c1ncnc2ccc(-c3ccc4c(c3)OCO4)cc12	none (no result: Marburg entry inh, LASV entry inh, HCMV antiviral, HCV inhibitor)
C(=C\c1ccccc1)/CN1CCN(c2ncnc3c2oc2ccccc23)CC1	Marburg entry inh inconclusive, FMDV inh 20µM, HCMV antiviral -73, HCV inhibitor inconclusive
COCCn1c(-c2cccs2)csc1=Nc1cccnc1	FMDV inh 22.4µM, FBPA Giardia inh inconclusive
COc1cc(C(=O)n2nc(-c3ccco3)nc2NCc2ccc(Cl)cc2)cc(OC)c1OC	Marburg entry inh inconclusive, LASV entry inh inconclusive (no result: FBPA Giardia inh, HCV inhibitor)
CCOc1cc(CNC(=O)C2COc3ccccc3C2)cc(OCC)c1OCC (stereo unspecified)	none (no result: Marburg entry inh, FBPA Giardia inh, HCV inhibitor)
Cc1csc(NC(=O)CSc2ncnc3c2cnn3-c2ccccc2Cl)n1	Marburg entry inh 13µM, FMDV inh 14µM, LASV entry inh inconclusive, HCV inhibitor 18µM (no result: HCMV antiviral)
O=C1Nc2cc(C(=O)NCCN3CCCCCC3)ccc2S/C1=C\c1ccccc1	HCMV antiviral -100.3, HCV inhibitor 14.1µM (no result: Marburg entry inh, LASV entry inh, FBPA Giardia inh)
O=C(CCc1ccccc1)N1CCc2c([nH]c3ccccc23)C1c1ccc(Cl)cc1 (stereo unspecified)	LASV entry inh inconclusive, HCMV antiviral -68 (no result: Marburg entry inh, FBPA Giardia inh, HCV inhibitor)
Cc1cccc(OCCCC(=O)N2CCCc3ccccc32)c1C	HCMV antiviral inconclusive, HCV inhibitor 10µM
CCN(CC)CC(O)CN1c2ccccc2Sc2ccccc21 (stereo unspecified)	Marburg entry inh 3.16µM, LASV entry inh inconclusive, HCV inhibitor 22.4µM (no result: HCMV antiviral)
O=C(O)c1cnn(-c2ccccc2)c1C(F)(F)F	Marburg entry inh inconclusive, HCMV antiviral -80
O=[N+]([O-])c1ccc(O)c(C2CCCCC2)c1	Marburg entry inh inconclusive, FMDV inh inconclusive, LASV entry inh inconclusive, HCMV antiviral -94, HCV inhibitor inconclusive (no result: FBPA Giardia inh)
CC1(C2CCC3C4CCC5CC6(CCC5(C)C4C(=O)CC32C)OCCO6)OCCO1 (stereo unspecified)	Marburg entry inh inconclusive, HCMV antiviral -99 (no result: FBPA Giardia inh)
CCOC(=O)Cc1ncccc1C(=O)Nc1ccc(Oc2ccccc2)cc1	Marburg entry inh inconclusive, HCMV antiviral -98
CCOC(=O)N1CCN(C(=O)COc2cccc3c2CCN(CC)C3=O)CC1	none
CCN1C(=O)[C@H]2[C@H]3[C@H](O)[C@H](O)C/C(=N\OCC[C@@H]4C=C[C@H](OC(C)=O)[C@@H](COC(C)=O)O4)[C@@H]3CC[C@H]2C1=O	none (no result: FMDV inh, LASV entry inh, FBPA Giardia inh, HCMV antiviral, HCV inhibitor)
CCCCCCN1C[C@H](O)[C@@H](n2cc(COC(=O)c3ccccc3)nn2)C[C@@H]1c1ccc(C)cc1	none (no result: Marburg entry inh, LASV entry inh, FBPA Giardia inh, HCV inhibitor)
CCCOc1ccc(/C=C/c2[nH]c(=O)[nH]c(=O)c2[N+](=O)[O-])cc1OCC	FMDV inh inconclusive
COc1ccc(/C=C/C(=O)O)cc1	HCV inhibitor 0.79µM (no result: Marburg entry inh, LASV entry inh)
O=C(COC(=O)CC(c1ccccc1)c1ccccc1)NCc1ccc(Cl)cc1	Marburg entry inh inconclusive, FMDV inh 35µM, LASV entry inh inconclusive

Screens from PubChem BioAssay.
